Screening results from PubChem.
NPSR antag: antagonists of human neuropeptide S receptor cAMP signaling | Q6W5P4 | CHO-NPSR cells, cAMP TR-FRET, antagonist mode | Potency, µM (top dose mostly 38.3 µM), most hits filed as inhibitors | hit rate 1% among 220,000; note: nearly all actives have a fitted effect of over 50% in size
PKM2 activator: PKM2 (human) enzyme activation. P14618. purified PKM2, Kinase-Glo ATP luminescence, activation; response scale: 0% is enzyme alone, no compound. Potency, µM (doses to about 57.5 µM), usual class: activators. hit rate 0.34% among 260,000; note: nearly all actives have a fitted effect of over 55% in size
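Purified hPK-M2 (>95%) run at intermediate activity with 0.1 mM ADP and 0.5 mM PEP in 50 mM imidazole pH 7.2, KCl, MgCl2; 1 h room temperature. ATP formed read by Kinase-Glo luminescence; normalized to uninhibited and no-enzyme controls.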
IL-2 act: activates IL-2 in a cell-based reporter assay; IL-2 activation reporter assay, cell-based qHTS; stimulated with anti-CD3/CD4/CD28 beads; in transgenic mouse T cells; activation, % (series mostly up to about 46 µM); hit rate 0.065% among 360,000; AID 652025; in the data active = activation above about 50%; inconclusive = mostly about 30% to 49%
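Unstimulated transgenic mouse T cells preincubated 60 min with compound, then stimulated with anti-CD3/anti-CD4-coated beads plus anti-CD28 for 18 h at 37 degrees C. IL-2 response read as EGFP and DsRed fluorescence by plate cytometry.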
ClpP mod: qHTS Assay for Activators of ClpP | ATP-dependent Clp protease proteolytic subunit (Bacillus subtilis (strain 168)), P80244 | purified B. subtilis ClpP, FRET peptide cleavage, 20 min | Potency, µM (doses to about 57.5 µM) | hit rate 1.9% among 340,000 | AID 651965, 2013; active = well fitted falling curve with a large enough effect; inconclusive = small, poorly fitted or top-dose-only effect; inactive = no such curve, though single readings can be large or run the other way; note: the source files actives as falling curves though it sought activators and does not explain the sign; nearly all actives have a fitted effect of over 65% in size
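Buffer: 100 mM Tris/HCl pH8, 100 mM KCl, 0.05% low protease BSA, 2.5% glycerol, 0.01% Tween-20. ClpP 10 microg/mL final; 20 min RT; delta FRET normalized to ADEP and DMSO controls.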
Numbers stand for hits; . = inactive; ? = inconclusive; / = not tested or not shown; [ ] = another dose, or the depositor's remark. The list is not random: actives were taken first. Their share in the collection is about 2%. Unless noted, calls come from the whole dose curve; as a rule, active = well fitted curve in the direction sought with a large enough effect; inconclusive = small, poorly fitted or top-dose-only effect, or another doubt; inactive = no such curve, though single readings can be large; an effect the other way counts as inactive or inconclusive.

SMILES	NPSR antag	PKM2 activator	IL-2 act	ClpP mod
O=C1CSCC(=O)N1Cc1ccc(Cl)cc1Cl	/	/	.	.
CCOc1ccccc1C(=O)OCC(=O)Nc1ncc(C(F)(F)F)cc1Cl	.	.	.	.
CC(C)CC(NC(=O)C1CCCCC1)C(=O)N1CCN(c2ccccn2)CC1 (stereo unspecified)	?	.	.	28µM
O=C(c1nc2nc(-c3ccc(Cl)cc3)cc(C(F)(F)F)n2n1)N1CCOCC1	.	.	.	17.8µM
CCCC(=O)OCCNC(=O)c1cc2ccccc2oc1=O	.	.	.	17.8µM
CN(c1cccc(NC(=O)CN2C(=O)c3ccccc3S2(=O)=O)c1)S(C)(=O)=O	.	.	.	28.2µM
Cc1c(OCC(=O)OC(C)C)ccc2c3c(c(=O)oc12)CCC3	.	.	.	32µM
CCOc1cccc2sc(N(CCCN(C)C)C(=O)c3ccc(S(=O)(=O)N(C)c4ccccc4)cc3)nc12	10µM	.	.	.
Cc1ccc(OCCOCCn2cnc3ccccc3c2=O)c([N+](=O)[O-])c1	.	.	.	.
COc1ccc(Cn2ccc3nc(C)c(C(=O)Nc4ccc(F)cc4)cc3c2=O)cc1	/	/	/	.
Cc1ccc(S(=O)(=O)/N=C2/C=C(Sc3ncn[nH]3)C(=O)c3ccccc32)cc1	10µM	.	.	.
COc1ccc(CCNC(=O)c2cc3cccc(OC)c3oc2=O)cc1OC	/	.[11.5 µM]	.	.
CCCC(=O)NCCc1cc2cc(C)c(C)cc2[nH]c1=O	.	.	.	25µM
O=[N+]([O-])c1ccc(NC(=S)N2CCN(c3ccc(F)cc3)CC2)cc1	.	.	.	17.8µM
Nc1ncccc1C(=O)OCC(=O)N1CCN(S(=O)(=O)c2ccc(Cl)cc2)CC1	/	/	.	.
C/C(CC(=O)Nc1ccc(N(C)C)cc1)=N\NC(=O)c1ccc([N+](=O)[O-])cc1Cl	.	.	.	25.1µM
O=NN(CC(=O)NNc1ccccc1)CC(=O)NNc1ccccc1	/	/	.	.
CC1CCCCN1C(=O)Cn1ncc2c3ccccc3n(Cc3ccccc3F)c2c1=O (stereo unspecified)	/	/	/	.
COc1cc(NC(=O)CSc2nc(=O)n(CCN3CCOCC3)c3c2CCC3)cc(OC)c1	/	/	.	.
Cc1cc2cc3c(=O)[nH]c(=O)nc-3n(CC(O)C(O)C(O)CO)c2cc1C (stereo unspecified)	/	/	.	35µM
CCS(=O)(=O)NCCc1cc2cc(C)c(C)cc2[nH]c1=O	.	.	.	.
Cc1ccc(S(=O)(=O)c2cc(OC(=O)c3ccco3)ccc2OC(=O)c2ccco2)cc1	.	.	.	.
O=C(C[n+]1ccccc1)N/N=C/c1ccc(C(=O)O)cc1	/	/	.	.
O=C(NCCO)C1CCN(C(=O)c2ccc(-c3ccccc3)cc2)CC1	.	.	.	32µM
CC(C)c1nc(N2CCCC2)c(C#N)c2c1CCCC2	?	.	.	28µM
SMILES	NPSR antag	PKM2 activator	IL-2 act	ClpP mod
COc1ccc(-c2cc(-c3cccs3)nc(OC)c2C#N)cc1OC	.	.	.	32µM
COc1ccc2c(c1)CCc1sc(NC(=O)c3ccc(C)cc3)nc1-2	?	.	.	35µM
O=C(COc1ccc2ccccc2c1)NNC(=O)c1cccs1	.	.	.	.
COc1ccc(-c2nc(NC(=O)CSc3nnc(C)s3)ns2)cc1	.	.	.	17.8µM
CCn1cc(C(=O)NCc2ccccc2)c(=O)c2cc(F)c(N3CCN(C(=O)c4ccco4)CC3)cc21	?	.	.	14µM
O=C(CCc1ccccc1)N1CCN(c2ccccn2)CC1	.	.	.	?
Cc1nc2cc(-c3ccccc3)nn2c(C)c1CCC(=O)N1CCN(c2ccccn2)CC1	.	.	/	/
CCCCn1c(N)c(N(CCOC)C(=O)c2ccc(S(=O)(=O)N3CCCCC3)cc2)c(=O)[nH]c1=O	/	/	.	.
COc1cc2c(cc1NC(=S)Nc1cccc3ccccc13)oc1ccccc12	.	.	.	10µM
CCC(c1nnc(SCC(=O)NCC2CCCO2)n1Cc1ccccc1)N(C)C (stereo unspecified)	/	/	.	.
CCOC(=O)c1c(NC(=O)c2ccn(CC)n2)sc2c1CCCC2	?	.	.	25.1µM
CNc1oc(-c2ccc(Cl)cc2)nc1P(=O)(c1ccccc1)c1ccccc1	?	.	.	28µM
Cc1cc(NC(=O)c2cc3nc4c(c(C(F)(F)F)n3n2)CCc2ccccc2-4)no1	.	.	/	/
O=c1[nH][nH]c(=O)c2c(NS(=O)(=O)c3ccccc3)cccc12	.	11µM	.	/
O=C(CSc1nnc(-c2ccccc2)c(-c2ccccc2)n1)N1CCOCC1	.	.	.	.
Cc1cccc(C(=O)NCc2ccc(S(N)(=O)=O)cc2)c1[N+](=O)[O-]	.	.	.	28µM
O=S1(=O)c2ccccc2N=NN1Cc1ccc(Cl)c(Cl)c1	.	.	/	/
Oc1cccc(/C=N/c2c(-c3ccco3)nc3ccccn23)c1	10µM	.	.	28.2µM
CSc1nc(Oc2ccc(=O)n(C)n2)nc(N(C)C)n1	.	.	.	.
O=c1[nH]c2ccccc2n1C1=CCNCC1	.	.	.	.
O=C(Nc1nc2ccc(SC(F)F)cc2s1)c1ccc(NS(=O)(=O)c2ccc(F)c(F)c2)cc1	13µM	.	.	32µM
CCOC(=O)C1=CCC(c2ccc(CC)cc2)N(S(=O)(=O)c2ccc(C)cc2)C1 (stereo unspecified)	/	/	.	.
O=c1cc(CSc2nnc(COc3ccccc3Cl)o2)nc2sccn12	.	25µM	.	.
Cc1ccc(Cl)cc1N1CCN(C(=O)Cn2ncc3c4ccccc4n(C)c3c2=O)CC1	/	/	/	.
O=C(c1ccccc1)c1nc[nH]c1C(=O)Nc1ccccn1	.	.	.	28µM
SMILES	NPSR antag	PKM2 activator	IL-2 act	ClpP mod
CC(C)CC(=O)Nc1ccc2oc(-c3cccnc3)nc2c1	.	.	.	?
CN(Cc1ccon1)C(=O)C1CCC(=O)N(Cc2ccc(Cl)cc2)C1 (stereo unspecified)	/	.	.	.
CCCc1cc(N2CCN(c3ccccn3)CC2)n2nc(C)c(-c3ccccc3)c2n1	.	.	.	28µM
C/C(Cc1ccccc1)=N\NC(=O)C1CCCCC1	.	.	.	28.2µM
CCc1ccc(CCC(=O)Nc2nccs2)o1	.	.	.	.
COc1ccc(NC(=O)C2CCCN(S(C)(=O)=O)C2)c(OC)c1 (stereo unspecified)	/	.	.	/
COc1ccc(N2CCN(C(CNC(=O)C(C)(C)C)c3ccco3)CC2)cc1 (stereo unspecified)	.	.	.	.
CC1CC(C)CN(C(=O)CCc2ccccc2)C1 (stereo unspecified)	.	.	.	/
CN(C)c1ccc(CNC(=O)Cn2c(=O)oc3cc(S(=O)(=O)NCc4ccccc4)ccc32)cc1	/	/	/	.
COc1ccc(CC(=O)Nc2cc(=O)n(C)c(=O)n2C)cc1	.	16µM	.	.
CN(C)S(=O)(=O)Nc1ccccc1C(N)=O	?	.	.	22µM
CCN(CC)CCNC(=O)c1c2c(nc3ccccc13)C(=O)N(C1CCCCC1)C2	/	/	/	28µM
CCCS(=O)(=O)Nc1c(C(=O)OC)[nH]c2ccccc12	.	.	.	.
